Results as given in PubChem BioAssay AID1619 (SRMLSC, 2009).
Out of some 220,000 compounds screened, about 830 (0.38%) were called active.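 The calls were made as follows: active = compound inhibiting the enzyme by more than half at any dose during confirmatory dose-response retesting; inconclusive = strong single-dose inhibitors picked by rank but not retested; inactive = the rest.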 A selection follows. Measured potencies and affinities stand elsewhere.

biological target: Leucine aminopeptidase (Plasmodium falciparum (isolate 3D7)) (UniProt Q8IL11); test: P. falciparum M17LAP inhibitors, primary screen, biochemical, fluorogenic H-Leu-NHMec substrate, 1536-well (AID 1619); settings: recombinant M17LAP, H-Leu-NHMec fluorogenic kinetic assay; at 30 µM; hits give high values;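 also: plate controls were full reaction with DMSO carrier for no effect and no enzyme background for full effect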
Sequence (Q8IL11 whole entry, looked up): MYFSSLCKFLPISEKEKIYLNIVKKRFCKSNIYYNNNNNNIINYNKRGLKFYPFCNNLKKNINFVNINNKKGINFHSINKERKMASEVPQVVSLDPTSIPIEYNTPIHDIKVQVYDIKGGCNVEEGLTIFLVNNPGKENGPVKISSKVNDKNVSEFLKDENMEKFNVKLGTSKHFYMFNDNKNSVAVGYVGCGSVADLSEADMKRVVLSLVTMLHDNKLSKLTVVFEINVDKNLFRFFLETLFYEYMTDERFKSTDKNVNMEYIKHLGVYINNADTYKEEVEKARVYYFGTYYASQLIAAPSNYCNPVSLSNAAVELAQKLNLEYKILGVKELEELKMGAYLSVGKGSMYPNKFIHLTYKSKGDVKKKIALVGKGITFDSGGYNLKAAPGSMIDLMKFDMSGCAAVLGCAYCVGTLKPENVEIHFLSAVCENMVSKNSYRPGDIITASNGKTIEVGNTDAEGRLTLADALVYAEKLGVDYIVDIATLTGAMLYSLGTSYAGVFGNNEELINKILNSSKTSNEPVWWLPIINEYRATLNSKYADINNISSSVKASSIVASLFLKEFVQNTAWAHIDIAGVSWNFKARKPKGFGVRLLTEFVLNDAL

inhibition, inactive:
Cc1ccc(Cn2ccc(NC(=O)c3cc(C4CC4)on3)n2)cc1 1.62%
Cc1ccc(Cn2ccc(NC(=O)c3cc(C)on3)n2)cc1 -2.56%
Cc1c(NC(C)c2ccccc2O)c(=O)n(-c2ccccc2)n1C (stereo not given) 3.02%
C/C(=C\C(=O)c1ccc(Br)cc1)Nc1ccc(Cl)cc1 -7.69%
COc1nccnc1NS(=O)(=O)c1ccc(N=Cc2c(C)[nH]n(-c3ccc(Cl)cc3)c2=O)cc1 38.5%
COc1ccc(C(=O)Nc2ccc(S(=O)(=O)Nc3nccnc3OC)cc2)cc1OC 16.3%
Cc1cc(C)nc(NS(=O)(=O)c2ccc(N=Cc3c(C)[nH]n(-c4ccccc4)c3=O)cc2)n1 6.98%
Cc1ccc(-n2[nH]c(C)c(C=Nc3ccc(S(=O)(=O)Nc4nccs4)cc3)c2=O)cc1C -8.94%
Cc1[nH]n(-c2ccccc2)c(=O)c1C=Nc1ccc(S(=O)(=O)Nc2nccs2)cc1 3.82%
CCc1nnc(NS(=O)(=O)c2ccc(NS(=O)(=O)c3ccc(NC(C)=O)cc3)cc2)s1 35.4%
CCc1nnc(NS(=O)(=O)c2ccc(N3C(=O)c4ccc(C(=O)O)cc4C3=O)cc2)s1 3.4%
CCc1nnc(NS(=O)(=O)c2ccc(N=Cc3c(C)[nH]n(-c4ccc(Cl)cc4)c3=O)cc2)s1 45.4%
O=C(CN1CCOCC1)Nc1ccccc1-c1ccccc1 -4.42%
CCOc1ccccc1N1CCN(C(=O)c2c(C)noc2C)CC1 -5.81%
CCC1CCCN1Cn1cnc2c([nH]c3ccc(C)cc32)c1=O (stereo not given) 0.76%
CCCc1nnc(NC(=O)CCC(=O)NCc2ccc(OC)cc2)s1 13.8%
CCCCOc1ccccc1Cn1c(=O)oc2ccc(C)cc21 -14.1%
O=C(CSc1ncccn1)n1c2c(c3ccccc31)CCCC2 0.07%
Cc1nc2ccccc2c2c1C(=O)N(C1CCCCCCC1)C2=O -2.77%
CN1C(=O)CSc2ccc(NC(=O)N3CCN(c4ccccc4)CC3)cc21 -3.56%
CC1CN(C(=O)c2ccc(N3CCCCC3)c([N+](=O)[O-])c2)CC(C)O1 (stereo not given) 8.04%
Cc1noc(NS(=O)(=O)c2ccc(NC(=O)c3cnc4n(c3=O)CCS4)cc2)c1C 36%
CCOc1cc(/C=N/NC(=S)Nc2ccccc2C(F)(F)F)ccc1OCC(=O)N1CCOCC1 0.32%
Cc1cc(-c2nc(-c3ccc(C(C)(C)C)cc3)no2)no1 2.57%
COCCCNC(=O)c1ccc(C2SCC(=O)N2Cc2ccco2)cc1 (stereo not given) 9.82%
COc1cc(SC)ccc1C(=O)NCc1ccc(C)cc1 -9.45%
CCc1nnc(NS(=O)(=O)c2ccc(N3C(=O)c4ccccc4C3=O)cc2)s1 19.2%
CCc1nnc(NS(=O)(=O)c2ccc(N=CC3=C(O)CC(C)(C)CC3=O)cc2)s1 37.1%
COc1cccc(/C=C2/NC(=O)NC2=O)c1OCC(=O)Nc1ccccc1 1.46%
Cc1ccnc2nc(C(=O)OCCOc3ccc(F)cc3)nn12 -4.95%
Cc1ccc(OCC(=O)Nc2cccc(O)c2)cc1C 17.6%
Cc1ccc(OCC(=O)Nc2cc(C(=O)O)cc(C(=O)O)c2)cc1C -17.5%
N#Cc1cc2c(nc1SCC(O)CS(=O)(=O)Cc1ccccc1)CCCC2 (stereo not given) 22.9%
Cc1cc(C)c(C#N)c(SCCS(=O)(=O)Cc2ccccc2)n1 -2.33%
COC(=O)N/N=C/c1cccc(OCCSc2ccc(Cl)cc2)c1 11.2%
C/C(=N\NC(=O)Cc1cccn1C)c1ccc2ccccc2c1 32.5%
COc1cc(/C(C)=N/NC(=O)CSc2nnc(C)s2)ccc1O -1.63%
C/C(=N\NC(=O)COc1ccccc1)c1ccc(O)cc1 16.8%
COc1cc(/C(C)=N/NC(=O)CSc2nc3ccccc3[nH]2)ccc1O 8.45%
C/C(=N\NC(=O)Cc1ccc(F)cc1)c1ccc(O)cc1 6.85%
C/C(=N\NC(=O)Cc1c[nH]c2ccccc12)c1ccc2ccccc2c1 -0.21%
CN(C)c1ccc(NC(=S)N2CCN(c3ncc(C(F)(F)F)cc3Cl)CC2)cc1 -0.82%
COc1ccccc1N1CCN(CC(=O)Nc2ccc(-n3cnnn3)cc2)CC1 -1.4%
O=c1cc(N2CCOCC2)[nH]c(=O)n1C1CCCCC1 8.33%
CC(C)c1nc(-c2c(N)n(C)c(=O)n(C)c2=O)sc1C(=O)C(C)(C)C -3.01%
O=C(c1cc(-c2ccc3c(c2)OCO3)on1)N1CCOCC1 -10.2%
Cc1ccc(NC(=O)Nc2ccc(F)cc2)nc1 3.7%
CCC(=O)N1CCN(c2ccc(NC(=O)c3ccc([N+](=O)[O-])o3)cc2Cl)CC1 3.55%
CCOC(=O)N1CCN(C(=O)Nc2cccc3ccccc23)CC1 23.7%
Fc1cccc(CSc2ccc3nnc(-c4cccnc4)n3n2)c1 21.3%
O=C(NC(=S)Nc1ccccc1O)c1ccc(-c2ccc(Cl)cc2)o1 1.04%
COc1ccccc1NC(=S)NC(=O)c1ccc(-c2ccc(Cl)cc2)o1 4.34%
Cc1ccc(OCC(=O)Nc2ccc(N(C)C)cc2)cc1 -2.19%
COc1ccc(-n2c(C(C)n3nc(C)c([N+](=O)[O-])c3C)n[nH]c2=S)cc1 (stereo not given) 31.2%
Cc1cccc(-c2n[nH]c(=S)n2-c2ccccc2)c1[N+](=O)[O-] 0.12%
Cc1ccc(NC(=S)NC(C)(C)C)c([N+](=O)[O-])c1 -4.98%
O=C(O)C1CCCCC1C(=O)NCCc1ccccc1 (stereo not given) 32.3%
O=C(O)[C@H]1CCCC[C@H]1C(=O)NCCc1ccccc1 36.3%
CC1=C(C)CC(C(=O)NCc2ccc3c(c2)OCO3)C(C(=O)O)C1 (stereo not given) 45.8%
COc1ccc(CNC(=O)C2CCNCC2)cc1 -2.52%
